{
  "source": "PubChem BioAssay (NCATS)",
  "note": "Records with an inconclusive call do not appear. Unmarked numbers belong to inactive results. Active and inactive are the calls of the source. Calls come from the whole dose curve; as a rule, active = well fitted inhibition curve with a large enough effect; inconclusive = small, poorly fitted or top-dose-only effect; inactive = flat fitted curve, though single readings scatter. Bridge positions count the residues as written; N and C are the ends. Square brackets hold non-standard residues; d marks the D form. Peptide text beside a SMILES is read from it. * marks the point of attachment. Ileψ(thiazoline)Cys = CC[C@H](C)[C@H](N)C1=N[C@H](C(=O)*)CS1; d(aIle) = CC[C@H](C)[C@@H](N)C(=O)O; dOrn = NCCC[C@@H](N)C(=O)O",
  "data": [
    {"system": "DIV17", "assay": "qHTS profiling for inhibitors of Plasmodium falciparum proliferation (AID 504749); note: nearly all actives have a fitted effect of over 60% in size; note: potency is the fitted concentration of half-maximal effect;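 for activity, negative = inhibition: 0% = DMSO vehicle and full inhibition = artemisinin control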", "details": "P. falciparum in erythrocytes, SYBR Green DNA, 72 h; series mostly up to 12.8 µM; activity, negative = inhibition: at the top concentration", "summary_of_the_method": "(§1)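 P. falciparum-infected erythrocytes (0.3% parasitemia, 2.5% hematocrit final) were exposed to compounds for 72 h at 37 C in 5% CO2, then lysed with SYBR Green buffer overnight at room temperature; parasite DNA fluorescence was normalized to artemisinin and DMSO controls.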", "values": [
      {"smiles": "C[C@H](CCC(=O)O)[C@H]1CC[C@@H]2[C@@H]3[C@@H](O)C[C@H]4C[C@@H](O)CC[C@@]4(C)[C@H]3CC[C@@]21C", "activity, negative = inhibition": "5.09%"},
      {"smiles": "CN(C/C=C\\c1ccccc1)Cc1cccc2ccccc12", "activity, negative = inhibition": "-16.5% [at 28.7 µM]"},
      {"smiles": "C[C@H](C(=O)O)c1cccc(Oc2ccccc2)c1", "activity, negative = inhibition": "-4.88%"},
      {"smiles": "CC1(C)[C@@H](OC(=O)CCC(=O)O)CC[C@@]2(C)[C@H]1CC[C@@]1(C)[C@H]2C(=O)C=C2[C@H]3C[C@](C)(C(=O)O)CC[C@]3(C)CC[C@@]21C", "activity, negative = inhibition": "-4.95%"},
      {"smiles": "CCOC(=O)O[C@@H](C)OC(=O)[C@@H]1N2C(=O)[C@@H](NC(=O)[C@@H](N)c3ccccc3)[C@H]2SC1(C)C", "activity, negative = inhibition": "9.57%"},
      {"smiles": "Cc1ccsc1/C=C\\C1=NCCCN1C", "activity, negative = inhibition": "-17%"},
      {"smiles": "C#C[C@]1(O)CC[C@@H]2[C@H]3CCC4=CCCC[C@@H]4[C@@H]3CC[C@@]21C", "activity, negative = inhibition": "2.87%"},
      {"smiles": "CC[C@H](C)[C@H](N)C1=N[C@H](C(=O)N[C@@H](CC(C)C)C(=O)N[C@@H](CCC(=O)O)C(=O)N[C@@H](C(=O)N[C@H]2CCCCNC(=O)[C@@H](CC(N)=O)NC(=O)[C@@H](CC(=O)O)NC(=O)[C@@H](Cc3cnc[nH]3)NC(=O)[C@@H](Cc3ccccc3)NC(=O)[C@@H]([C@@H](C)CC)NC(=O)[C@@H](CCCN)NC2=O)[C@@H](C)CC)CS1", "note": "({Ileψ(thiazoline)Cys}-LE[d(aIle)]K[dOrn][d(aIle)][dF][dH][dD][dN]; lactam 4-C)", "activity, negative = inhibition": "1.1%"},
      {"smiles": "Clc1ccc([C@H](Cn2ccnc2)OCc2c(Cl)cccc2Cl)c(Cl)c1", "Potency": "4.05 µM (active)"},
      {"smiles": "C[C@@H](CNC1CCCCC1)OC(=O)c1ccccc1", "Potency": "4.55 µM (active)"},
      {"smiles": "CC[C@H](CO)NCCN[C@@H](CC)CO", "activity, negative = inhibition": "-1.5%"}
    ]},
    {"system": "DIV30", "assay": "qHTS profiling for inhibitors of Plasmodium falciparum proliferation (AID 504749); note: nearly all actives have a fitted effect of over 60% in size; note: potency is the fitted concentration of half-maximal effect;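 for activity, negative = inhibition: 0% = DMSO vehicle and full inhibition = artemisinin control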", "details": "P. falciparum in erythrocytes, SYBR Green DNA, 72 h; series mostly up to 12.8 µM; activity, negative = inhibition: at the top concentration", "summary_of_the_method": "as §1", "values": [
      {"smiles": "C[C@H](CCC(=O)O)[C@H]1CC[C@@H]2[C@@H]3[C@@H](O)C[C@H]4C[C@@H](O)CC[C@@]4(C)[C@H]3CC[C@@]21C", "activity, negative = inhibition": "-7.17%"},
      {"smiles": "CN(C/C=C\\c1ccccc1)Cc1cccc2ccccc12", "activity, negative = inhibition": "-5.03% [at 28.7 µM]"},
      {"smiles": "CCN(CCCCOC(=O)c1ccc(OC)c(OC)c1)[C@@H](C)Cc1ccc(OC)cc1", "activity, negative = inhibition": "-23.3%"},
      {"smiles": "C[C@H](C(=O)O)c1cccc(Oc2ccccc2)c1", "activity, negative = inhibition": "2.63%"},
      {"smiles": "CC1(C)[C@@H](OC(=O)CCC(=O)O)CC[C@@]2(C)[C@H]1CC[C@@]1(C)[C@H]2C(=O)C=C2[C@H]3C[C@](C)(C(=O)O)CC[C@]3(C)CC[C@@]21C", "activity, negative = inhibition": "-0.936%"},
      {"smiles": "CCOC(=O)O[C@@H](C)OC(=O)[C@@H]1N2C(=O)[C@@H](NC(=O)[C@@H](N)c3ccccc3)[C@H]2SC1(C)C", "activity, negative = inhibition": "-5.97%"},
      {"smiles": "Cc1ccsc1/C=C\\C1=NCCCN1C", "activity, negative = inhibition": "3.57%"},
      {"smiles": "C#C[C@]1(O)CC[C@@H]2[C@H]3CCC4=CCCC[C@@H]4[C@@H]3CC[C@@]21C", "activity, negative = inhibition": "0.152%"},
      {"smiles": "CC[C@H](C)[C@H](N)C1=N[C@H](C(=O)N[C@@H](CC(C)C)C(=O)N[C@@H](CCC(=O)O)C(=O)N[C@@H](C(=O)N[C@H]2CCCCNC(=O)[C@@H](CC(N)=O)NC(=O)[C@@H](CC(=O)O)NC(=O)[C@@H](Cc3cnc[nH]3)NC(=O)[C@@H](Cc3ccccc3)NC(=O)[C@@H]([C@@H](C)CC)NC(=O)[C@@H](CCCN)NC2=O)[C@@H](C)CC)CS1", "note": "({Ileψ(thiazoline)Cys}-LE[d(aIle)]K[dOrn][d(aIle)][dF][dH][dD][dN]; lactam 4-C)", "activity, negative = inhibition": "1.02%"},
      {"smiles": "O=C(O)COCCN1CCN([C@@H](c2ccccc2)c2ccc(Cl)cc2)CC1", "activity, negative = inhibition": "-3.87%"},
      {"smiles": "CCN(CC)CCOC(=O)[C@@H](Cc1cccc2ccccc12)C[C@@H]1CCCO1", "activity, negative = inhibition": "-12.3%"},
      {"smiles": "Clc1ccc([C@H](Cn2ccnc2)OCc2c(Cl)cccc2Cl)c(Cl)c1", "Potency": "7.21 µM (active)"},
      {"smiles": "CC[C@H](CO)NCCN[C@@H](CC)CO", "activity, negative = inhibition": "1.05%"}
    ]}
  ]
}
